Results on eight compounds are retold here after PubChem BioAssay (NCI).

SMILES strings stand for the structures. Compounds without any hit were thinned out: in the full panel of roughly 83,000, 20% have a hit.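 Single-dose data. Exposure time 48 hours. Values below 10 considered active.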 Active and inactive are the calls of the source.

The test relates to SK-MEL-5 melanoma. Kind of test: NCI-60 one-dose screen, 48 h (100 = growth as untreated, 0 = no growth, -100 = all killed). The settings on record: 10 µM unless noted.
For `COc1cc2nc(Cl)nc(Nc3cccc(C(=O)/C=C/c4ccc(F)cc4)c3)c2cc1OC`, the growth was 73.4% (inactive). `CC[C@H](CC[C@@H](C)[C@H]1CC[C@H]2[C@@H]3/C(=C/c4cccnc4)C(=O)C4=CC(=O)CC[C@]4(C)[C@H]3CC[C@]12C)C(C)C`: the growth is 79.8% (inactive). In the case of `COc1ccc(CCN2C(=O)C(C)(C)SC2=S)cc1OC` it was 99.5% (inactive); in that of `C=C(C)[C@@H]1CC[C@]2(C(=O)N3CCN(C)CC3)CC[C@]3(C)[C@H](CC[C@@H]4[C@@]5(C)C/C(=C/c6ccc(C(F)(F)F)cc6)C(=O)C(C)(C)[C@@H]5CC[C@]43C)[C@@H]12`, 99.1% (inactive). Then `Cc1nc([P+](c2ccccc2)(c2ccccc2)c2ccccc2)c(Sc2sc(-c3ccccc3)nc2[P+](c2ccccc2)(c2ccccc2)c2ccccc2)o1`, with -17.1% (active).

As to `O=C1NC(=Nc2ccc(S(=O)(=O)Nc3nccs3)cc2)S/C1=C\c1coc2ccccc2c1=O`, the growth is 103% (inactive). In the case of `Cc1ccc(Sc2sc(-c3ccccc3)nc2[P+](c2ccccc2)(c2ccccc2)c2ccccc2)cc1` it was -97.6% (active); in that of `Clc1ccccc1-c1nc(Nc2nc3ccccc3s2)nc(C(Cl)(Cl)Cl)n1`, 90.7% (inactive).
